Reference: PubChem BioAssay (NCI)
About 83,000 compounds went through this panel and 20% of them were active in at least one assay; those are over-represented in the sample as a whole.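 Activity criterion: percent growth below 10, measured after cells in 96-well plates were exposed to a single compound concentration for 48 hours.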 Activity calls are given as the source filed them.

Assays:
Assay in all cases: NCI-60 one-dose screen, 48 h (100 = growth as untreated, 0 = no growth, -100 = all killed)
Details in all cases: 10 µM unless noted
NCI-H23 lung = test system: NCI-H23 lung
NCI-H226 lung = test system: NCI-H226 lung
NCI-H322M lung = test system: NCI-H322M lung
NCI-H460 lung = test system: NCI-H460 lung
NCI-H522 lung = test system: NCI-H522 lung
786-0 renal = test system: 786-0 renal
COLO 205 colon = test system: COLO 205 colon
DU-145 prostate = test system: DU-145 prostate
K-562 leukemia = test system: K-562 leukemia
MALME-3M melanoma = test system: MALME-3M melanoma
MDA-MB-231 breast = test system: MDA-MB-231 breast
RXF 393 renal = test system: RXF 393 renal
SF-268 CNS = test system: SF-268 CNS
SF-295 CNS = test system: SF-295 CNS
SF-539 CNS = test system: SF-539 CNS
UACC-257 melanoma = test system: UACC-257 melanoma
M14 melanoma = test system: M14 melanoma
HCT-15 colon = test system: HCT-15 colon
A549/ATCC NSCLC = test system: A549/ATCC NSCLC

Measured: growth

COc1ccc(C2=NN(C(C)=O)C(c3cc(OC)c(OC)c(OC)c3)C2)cc1 (centres undefined)
inactive: NCI-H23 lung 101% | NCI-H226 lung 119% | NCI-H322M lung 119% | NCI-H460 lung 108% | NCI-H522 lung 67.7% | 786-0 renal 108% | COLO 205 colon 108% | DU-145 prostate 107% | K-562 leukemia 75.4% | MALME-3M melanoma 120% | MDA-MB-231 breast 109% | RXF 393 renal 111% | SF-268 CNS 94.4% | SF-295 CNS 95.4% | SF-539 CNS 91.5% | UACC-257 melanoma 113% | M14 melanoma 98.3% | HCT-15 colon 84.6%

Cc1scc2c1N(C(=O)CN1CCN(C)CC1)c1ccccc1NC2=O
inactive: NCI-H23 lung 93.9% | NCI-H226 lung 109% | NCI-H322M lung 105% | NCI-H460 lung 124% | NCI-H522 lung 104% | A549/ATCC NSCLC 104% | 786-0 renal 98.8% | COLO 205 colon 108% | DU-145 prostate 118% | K-562 leukemia 108% | MALME-3M melanoma 108% | MDA-MB-231 breast 99.6% | RXF 393 renal 111% | SF-268 CNS 110% | SF-295 CNS 101% | SF-539 CNS 112% | UACC-257 melanoma 106% | M14 melanoma 111% | HCT-15 colon 107%

COc1cc2c(-c3nc4cc(Cl)c(F)cc4s3)cc(=O)oc2c(C)c1OC
active: NCI-H23 lung -48.6% | NCI-H226 lung -48.8% | NCI-H322M lung 7.69% | NCI-H460 lung -36.1% | NCI-H522 lung -83.9% | A549/ATCC NSCLC -53.9% | 786-0 renal -70.2% | COLO 205 colon -46.6% | DU-145 prostate -85.3% | K-562 leukemia -22.6% | MDA-MB-231 breast -50.4% | SF-268 CNS -63.5% | SF-295 CNS -81.5% | SF-539 CNS -89% | UACC-257 melanoma -77.6% | M14 melanoma -35.2% | HCT-15 colon -39.1%

C/C(=C\CCc1ccsc1)CC/C=C(\C)CCCN1CCC(CO)CC1
active: NCI-H460 lung -46.3% | 786-0 renal 5.43% | COLO 205 colon -54.9% | K-562 leukemia -51.4% | MALME-3M melanoma -66.9% | SF-295 CNS 7.65% | SF-539 CNS 9.87% | UACC-257 melanoma -32.4% | M14 melanoma -47.4% | HCT-15 colon 0.233%
inactive: NCI-H23 lung 61.4% | NCI-H226 lung 63.4% | NCI-H322M lung 76.2% | NCI-H522 lung 27.7% | A549/ATCC NSCLC 36.6% | DU-145 prostate 64.5% | MDA-MB-231 breast 19.6% | SF-268 CNS 60.6%

O=C(/C=C/c1ccc(Cl)cc1)c1ccccc1
inactive: NCI-H23 lung 109% | NCI-H226 lung 91% | NCI-H322M lung 92.2% | NCI-H460 lung 107% | NCI-H522 lung 81.1% | 786-0 renal 93.7% | COLO 205 colon 120% | DU-145 prostate 106% | K-562 leukemia 66.6% | MDA-MB-231 breast 119% | SF-268 CNS 102% | SF-295 CNS 94.3% | SF-539 CNS 103% | UACC-257 melanoma 102% | M14 melanoma 100% | HCT-15 colon 75.4%

CCCCCCOc1ccc(/C=N/NC(N)=S)cc1
inactive: NCI-H23 lung 54.3% | NCI-H226 lung 66% | NCI-H322M lung 122% | NCI-H460 lung 92.6% | A549/ATCC NSCLC 88.3% | COLO 205 colon 50.2% | DU-145 prostate 71.9% | K-562 leukemia 17.8% | MALME-3M melanoma 17.9% | MDA-MB-231 breast 29.5% | RXF 393 renal 22.6% | SF-268 CNS 47.2% | SF-539 CNS 16.5% | UACC-257 melanoma 48.2% | M14 melanoma 44.6% | HCT-15 colon 33.9%
active: NCI-H522 lung -64% | 786-0 renal 9.39%

COc1ccc(-c2c(N)noc2-c2cc(OC)c3c(c2)OCCO3)cc1
active: NCI-H23 lung 1.48% | NCI-H226 lung -17.1% | NCI-H460 lung 7.94% | NCI-H522 lung 0.361% | COLO 205 colon -75.8% | DU-145 prostate -17.2% | SF-539 CNS 4.21% | M14 melanoma -16.2%
inactive: NCI-H322M lung 53% | A549/ATCC NSCLC 21.3% | 786-0 renal 13.1% | MALME-3M melanoma 81.2% | MDA-MB-231 breast 27.5% | RXF 393 renal 39.2% | SF-268 CNS 26.8% | SF-295 CNS 12.8% | UACC-257 melanoma 72.6% | HCT-15 colon 15.7%

CN1CCN(Cc2ccc(NC(=O)c3[nH]ncc3Nc3ccnc4ccnn34)cc2)CC1
inactive: NCI-H23 lung 62.3% | NCI-H226 lung 65.7% | NCI-H322M lung 79.6% | NCI-H460 lung 63.7% | NCI-H522 lung 55.7% | A549/ATCC NSCLC 81.3% | COLO 205 colon 39.5% | DU-145 prostate 47.4% | K-562 leukemia 34.9% | MALME-3M melanoma 58.9% | MDA-MB-231 breast 99.9% | RXF 393 renal 51.5% | SF-268 CNS 63.7% | SF-295 CNS 88.7% | SF-539 CNS 40.9% | UACC-257 melanoma 77.9% | M14 melanoma 57.1% | HCT-15 colon 98%

COc1cc(/C=C/C(=O)c2c(-c3ccc(F)cc3)nc3sc(C)nn23)cc(OC)c1OC
active: NCI-H522 lung -27% | DU-145 prostate 0.196% | K-562 leukemia 2.54% | MDA-MB-231 breast 7.91%
inactive: NCI-H23 lung 51.4% | NCI-H226 lung 38.9% | NCI-H322M lung 52.6% | NCI-H460 lung 11.8% | A549/ATCC NSCLC 12.2% | 786-0 renal 24.6% | COLO 205 colon 33% | SF-268 CNS 16.6% | SF-295 CNS 49.6% | SF-539 CNS 21.2% | UACC-257 melanoma 46.6% | M14 melanoma 34.9% | HCT-15 colon 15.9%
